From PubChem BioAssay (NCI) come the findings set out here.

Structures are written as SMILES. About 83,000 compounds went through this panel and 20% of them were active in at least one assay; those are over-represented in the sample as a whole.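 Values shown are percent growth following 48 h exposure of cells in 96-well plates to a single concentration of compound; below 10 was considered active.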 The source made the active and inactive calls.

The test relates to NCI-H226 lung. In words: NCI-60 one-dose screen, 48 h (100 = growth as untreated, 0 = no growth, -100 = all killed). To be noted: 10 µM.
`CCN1CCN(CCC(=O)Nc2cccc(-n3cc(-c4ccncc4)c(-c4ccc(Cl)c(OC)c4)n3)c2)CC1`: the growth was 65% (inactive).

Take `O=C1/C=C/[C@@H](O)[C@@H]2C[C@@H](O)C[C@H]2/C=C/CCC[C@H](C(F)(F)F)O1`: the growth was -46.7% (active).

Regarding `CC[C@@H](C(=O)[C@@H](C)[C@@H](O)[C@H](C)[C@@H]1O[C@@H]([C@@H](CC)C(=O)N(CC)CC)CC[C@@H]1C)C1O[C@]2(C=CC(=O)[C@]3(CC[C@@](C)([C@H]4CC[C@](O)(CC)[C@H](C)O4)O3)O2)[C@H](C)C[C@@H]1C` (stereo not given in full), the growth is 13.4% (inactive).

Turning to `COc1ccc(-c2cc(-c3ccc(Cl)cc3)nc(SCCCCCCC(=O)NO)n2)cc1OC`, the growth is 69.3% (inactive).

Regarding `N#CCc1csc(Cc2ccccc2)n1`, the growth was 101% (inactive). Turning to `CC(C)(C)OC(=O)CN1CCc2c(sc3ncnc(N/N=C/c4ccccc4Br)c23)C1`, the growth was 83.4% (inactive).

For the molecule `CC(CN(C)C)Oc1ccccc1NC1=C(Cl)C(=O)C(Nc2ccccc2OC(C)CN(C)C)=C(Cl)C1=O` (stereo not given), the growth was -94.4% (active).

Consider `Nc1ccn(Cc2nnc(CCC(=O)c3nc4ccccc4[nH]3)o2)c(=O)n1`, for which the growth is 73.7% (inactive). The same measure for `CC(C)(C)OC(=O)CN1CCc2c(sc3ncnc(N/N=C/c4cccc5ccccc45)c23)C1`: 53.1% (inactive); for `CCOC(=O)c1cc(C(=O)c2ccc(Cl)cc2)n2ccc(-c3cc[n+](CC(=O)c4ccc(OC)cc4)cc3)cc12`: 102% (inactive). The same measure for `NS(=O)(=O)Oc1ccc(NC(=O)C2CCCCCC2)cc1`: 100% (inactive); for `NNC(=O)Oc1c(Cl)cc(Cl)cc1[N+](=O)[O-]`: 106% (inactive); for `O=C1c2ccccc2C(=O)c2c1ccc(C(Br)Br)c2[N+](=O)[O-]`: -1.88% (active). The same measure for `COc1ccc(NC(=O)C2CC3C=CC2C3)c([N+](=O)[O-])c1` (stereo not given): 96.1% (inactive); for `CC[C@@H](C(=O)[C@H](C)[C@H](O)[C@@H](C)[C@H]1O[C@H]([C@@H](CC)C(=O)N(CC)CC)CC[C@H]1C)C1O[C@]2(C=C[C@@H](O)[C@]3(CC[C@@](C)([C@H]4CC[C@](O)(CC)[C@H](C)O4)O3)O2)[C@H](C)C[C@@H]1C` (stereo not given in full): 7.49% (active).

Turning to `COc1cc(-c2nn(-c3cccc(NC(=O)NCCNC(=O)c4cccc(C(F)(F)F)c4)c3)cc2-c2ccncc2)ccc1Cl`, the growth is 70.8% (inactive). The same measure for `O=C(O)c1cc([N+](=O)[O-])ccc1Oc1ccccc1`: 98.6% (inactive). The same measure for `CCOC(=O)c1cc(C(=O)c2cc(OC)c(OC)c(OC)c2)n2nc(C)ccc12`: 79.5% (inactive). The same measure for `CC[C@@H](C(=O)[C@@H](C)[C@@H](O)[C@H](C)[C@@H]1O[C@@H]([C@@H](CC)C(=O)O)CC[C@@H]1C)C1O[C@]2(C=CC(=O)[C@]3(CC[C@@](C)([C@H]4CC[C@](O)(CC)[C@H](C)O4)O3)O2)[C@H](C)C[C@@H]1C` (stereo not given in full): 28.3% (inactive); for `Cc1ccc(S(=O)(=O)N(C)CCCCCC(=O)O)cc1`: 99.7% (inactive); for `COc1ccc(C2=Cn3c(CCC(=O)c4nc5ccccc5[nH]4)nnc3SC2)cc1`: 89.3% (inactive). As to `CCCN(CCC)C(=O)[C@H](CC)[C@@H]1CC[C@@H](C)[C@@H]([C@H](C)[C@@H](O)[C@@H](C)C(=O)[C@H](CC)C2O[C@]3(C=C[C@@H](O)[C@]4(CC[C@@](C)([C@H]5CC[C@](O)(CC)[C@H](C)O5)O4)O3)[C@H](C)C[C@@H]2C)O1` (stereo not given in full), the growth was -2.4% (active). Take `OCC1OC(n2cnc3c(NCc4ccco4)ncnc32)C(O)C1O` (stereo not given): the growth was 51.8% (inactive). With `CC[C@@H](C(=O)[C@H](C)[C@H](O)[C@@H](C)[C@H]1O[C@H]([C@@H](CC)C(=O)O)CC[C@H]1C)C1O[C@]2(C=C[C@@H](O)[C@]3(CC[C@@](C)([C@H]4CC[C@](O)(CC)[C@H](C)O4)O3)O2)[C@H](C)C[C@@H]1C` (stereo not given in full), the growth is 21.4% (inactive). The same measure for `O=C(/C=C/c1cccc(B(O)O)c1)c1cccc(B(O)O)c1`: -59.2% (active); for `Cc1ccc(Cl)cc1NC(=O)CCl`: 99.4% (inactive). The same measure for `COc1cc(/C=C/c2cc(/C=C/c3ccc(O)c(OC)c3)nc(N)n2)ccc1O`: 11.7% (inactive). The same measure for `C/C(=N\O)c1ccc(NC(=O)CSc2nnc(-c3ccccc3)n2-c2ccccc2)cc1`: 72.4% (inactive). For `O=C(NCCCNS(=O)(=O)c1ccc(Cl)cc1)Nc1ccc(-n2cc(-c3ccncc3)c(-c3ccc(Cl)c(O)c3)n2)cc1`, the growth is 41% (inactive). The same measure for `CS(=O)(=O)c1nccc(-c2c(-c3cccc(OCCN4CCOCC4)c3)nc3sccn23)n1`: 83.9% (inactive). The same measure for `C=CCSC(CC)(CC)C(=O)NC`: 97.8% (inactive); for `CCn1c(SC/C(=N/O)c2ccccc2)nnc1-c1ccccc1`: 108% (inactive). The same measure for `CCN(CC)CCOc1ccc2c(c1O)C(=O)c1ccccc1C2=O`: 86.2% (inactive).

As to `CS(=O)(=O)c1nccc(-c2c(-c3cccc(O)c3)nc3sccn23)n1`, the growth was 95.4% (inactive). `CC(=O)[C@H]1CC[C@]2(C)[C@@H]1CC[C@@H]1[C@@]3(C)CC(CCC#N)(CCC#N)C(=O)C(C)(C)[C@@H]3CC[C@]12C`: the growth is 94.6% (inactive). The same measure for `COc1cc(-c2nn(-c3cccc(NC(=O)CN4CCOCC4)c3)cc2-c2cccnc2)ccc1Cl`: 82.2% (inactive); for `CNS(=O)(=O)Oc1ccc(-c2sc3cc(OS(=O)(=O)NC)ccc3c2C(=O)c2ccc(OCCN3CCCCC3)cc2)cc1`: 84.4% (inactive); for `Clc1ccc(/C=C2\CCCC3C2=Nc2ccccc2NC3c2ccc(Cl)cc2)cc1` (stereo not given): 100% (inactive). The same measure for `CCOS(=O)(=O)c1c(C(C)C)cc(C(C)C)cc1C(C)C`: 99.5% (inactive); for `COc1cc(/C=C/c2cc(/C=C/c3ccc(O)c(OC)c3)n(C(=O)Nc3ccccc3Cl)n2)ccc1O`: -3.72% (active).
